Shown are actives, neighbours in structure and some others; about 9% of the full set was active somewhere.
IMPase Li cell: qHTS Assay for Identifying the Cell-Membrane Permeable IMPase Inhibitors: Potentiation with Lithium; Potency, µM (series often up to 59.4 µM), inactives show at the top dose activity, negative = IMPase inhibition, usual class: inhibitors; AID 1457, 2008; 210,000 compounds, 0.35% hits; CHO-M1 cells, IP1 TR-FRET (IP-One), carbachol + lithium; active = well fitted curve in the direction sought with a large enough effect; inconclusive = small, poorly fitted or top-dose-only effect, or another doubt; inactive = no such curve, though single readings can be large; an effect the other way counts as inactive or inconclusive;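 also: IP1 builds up when IMPase is blocked and the TR-FRET signal falls; plate controls were basal vehicle for no effect and high inhibitor control for full effect; nearly all actives have a fitted effect of over 50% in size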
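CHO cells stably expressing M1 receptor (2000/well) were cultured 16–30 h, then exposed to compounds with a small lithium addition for 30 min at 37C. IP1 was measured by TR-FRET competition; AC50 from Hill fits.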
Lamin A splicing: qHTS Assay for Modulators of Lamin A Splicing; HeLa LMNA splicing GFP/RFP minigene ratio, 48 h; Potency, µM (series often up to 46.1 µM), without a hit: at the highest dose ratio change, negative = inhibition, hits mostly inhibitors; 200,000 compounds, 0.01% hits; active = well fitted inhibition curve with a large enough effect in the signal ratio, with a control signal flat, not every such curve was filed as active; inconclusive = small, poorly fitted or top-dose-only effect, or effect the other way, or a change in a side signal; the % refers to the signal ratio
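Read-out is the ratio of GFP to DsRed2 object intensity, acquired by 488 nm laser-scanning cytometry on HeLa lamin A-EGFP minigene reporter cells. Compound incubation 48 hrs at 37 °C in Opti-MEM with 2% FBS; DMSO 0.5% final.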
Luc counter: Counterscreen for Luciferase (Kinase-Glo TM) Inhibition; Kinase-Glo luciferase, ATP luminescence, 8 min; AID 1379, 2008; Potency, µM (highest dose often 38.3 µM), for the others: at the top dose activity change, negative = inhibition, actives largely listed as inhibitors; Luciferin 4-monooxygenase (Photuris pensylvanica), Q27757; 200,000 compounds, 0.28% hits; active = well fitted curve in the direction sought with a large enough effect; inconclusive = small, poorly fitted or top-dose-only effect, or another doubt; inactive = no such curve, though single readings can be large; an effect the other way counts as inactive or inconclusive; also: nearly all actives have a fitted effect of over 60% in size
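Compound is pinned into ATP-containing buffer (10 uM ATP, imidazole pH 7.2, 7 mM MgCl2). Kinase-Glo luciferase reagent is then added. Light output is recorded following an 8-min room-temperature incubation.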
HPGD inh: qHTS Assay for Inhibitors of HPGD (15-Hydroxyprostaglandin Dehydrogenase). purified HPGD, NADH fluorescence kinetic, PGE2 substrate. 150,000 compounds, 4.3% hits. 15-hydroxyprostaglandin dehydrogenase [NAD(+)] (Homo sapiens), P15428. Potency, µM, for the others: at the top dose activity change, negative = inhibition, usual class: inhibitors. AID 894, 2007
Target sequence (P15428 whole entry, looked up): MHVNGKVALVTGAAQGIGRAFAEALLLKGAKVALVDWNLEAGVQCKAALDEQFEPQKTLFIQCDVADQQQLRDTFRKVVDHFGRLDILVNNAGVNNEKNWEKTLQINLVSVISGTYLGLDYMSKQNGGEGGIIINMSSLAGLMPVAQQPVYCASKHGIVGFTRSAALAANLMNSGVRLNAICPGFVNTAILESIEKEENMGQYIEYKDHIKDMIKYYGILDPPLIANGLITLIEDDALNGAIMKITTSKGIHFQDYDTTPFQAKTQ
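20 nM HPGD preincubated 15 min at room temperature with compound in 50 mM Tris-HCl pH 8, 0.01% Tween 20. Started with 1 mM NAD+ and 30 uM prostaglandin E2; NADH fluorescence (360/450 nm) read 5 times over 30-s intervals, last minus first.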
ALDH1A1 inh: qHTS Assay for Inhibitors of Aldehyde Dehydrogenase 1 (ALDH1A1). Purified ALDH1A1, NADH fluorescence, propionaldehyde substrate. 220,000 compounds, 7.3% hits. Potency, µM (titrated, usually from 75.3 µM), for inactives: top-dose activity, negative = inhibition, usual class: inhibitors. Aldehyde dehydrogenase 1A1 (Homo sapiens), P00352;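 also: plate controls were no enzyme wells and a reference inhibitor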
Target sequence (P00352 whole entry, looked up): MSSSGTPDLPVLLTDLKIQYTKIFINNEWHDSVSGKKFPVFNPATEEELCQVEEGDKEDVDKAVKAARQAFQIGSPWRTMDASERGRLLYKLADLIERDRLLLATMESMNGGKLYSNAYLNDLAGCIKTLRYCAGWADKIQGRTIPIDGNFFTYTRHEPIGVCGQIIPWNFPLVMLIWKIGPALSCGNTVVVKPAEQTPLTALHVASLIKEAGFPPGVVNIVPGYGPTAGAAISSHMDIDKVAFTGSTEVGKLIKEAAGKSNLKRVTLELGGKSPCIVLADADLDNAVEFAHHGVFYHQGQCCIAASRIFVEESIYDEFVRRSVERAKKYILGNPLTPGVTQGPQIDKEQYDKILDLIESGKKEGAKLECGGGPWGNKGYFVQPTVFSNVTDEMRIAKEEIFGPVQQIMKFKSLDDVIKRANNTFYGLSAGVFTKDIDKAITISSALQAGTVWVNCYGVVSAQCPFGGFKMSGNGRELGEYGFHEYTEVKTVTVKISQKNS
Numbers without * were called inactive; ? = inconclusive; nt = no result given; ! = not active in a repeat; [ ] = another dose, or the depositor's remark. Unless noted, calls follow the shape of the dose curve; as a rule, active = well fitted inhibition curve with a large enough effect (not every such curve was filed as active); inconclusive = small, poorly fitted or top-dose-only effect, or another doubt; inactive = no such curve, though single readings can be large or run the other way. Unless noted, % is scaled to controls: 0 for no effect and ±100 for the full control effect; potency is read from the fitted curve at half-maximal effect.

SMILES	IMPase Li cell	Lamin A splicing	Luc counter	HPGD inh	ALDH1A1 inh
CC1Cc2ccccc2N1C(=O)CSc1nnc(-c2ccccc2Cl)o1 (stereo not given)	nt	-7.7%[46 µM]	nt	nt	nt
Cn1cccc1C(=O)C(=O)Nc1ccc(Cl)cc1	-1.4%[38.3 µM]	8.2%[0.0737 µM]	?	-5.6%	3.3%
O=C(CNc1ccccc1)Nc1ccc(F)cc1	-0.2%[38.3 µM]	?	-4.1%	-16.1%	14.1µM*
O=C(CN1CCOCC1)Nc1ccc(OCc2ccccc2)cc1	-0.7%[38.3 µM]	21.1%	-1.8%	-15.0%	12.6µM*
CCCCCCCCCCS(=O)(=O)N/N=C/c1ccc(O)cc1	14.9%	?	1.6%	-25.2%	12.6µM*
COCCNC(C(=O)Nc1ccc([N+](=O)[O-])cc1Br)c1ccccc1 (stereo not given)	8.7%	?	-1.2%	-16.3%	12.6µM*
COc1ccc(OC2C(=O)N(c3ccc(C)c(C)c3)C2c2ccc(OC)c(OC)c2)cc1 (stereo not given)	8.3%	-17.5%	-0.3%	0.7%	-1.2%
CCN(CC)S(=O)(=O)c1ccc2nnn(OCC(=O)Nc3cccc(C#N)c3)c2c1	12.0%[38.3 µM]	4.4%	1.7%	-6.8%	14.1µM*
COc1ccc(N(C(C)C(=O)N/N=C/c2ccc(OC(C)C)cc2)S(C)(=O)=O)cc1 (stereo not given)	26.4%[38.3 µM]	?	-1.7%	-29.5%	14.1µM*
CCc1cc2c(N3CCCCC3)ncnc2s1	23.0%[38.3 µM]	?	-2.7%	-26.7%	20µM*
CC(Oc1ccc(Cl)cc1)c1ccc(C#N)c(=O)[nH]1 (stereo not given)	22.9%	nt	-0.1%	nt	?
COc1ccc(CNC(=O)CCS(=O)(=O)c2cccc3nonc23)cc1	16.5%[38.3 µM]	-0.2%	3.6%	-5.5%	17.8µM*
Brc1ccc(-c2nc3ccccc3s2)s1	11.2µM*	-2.4%	-29.3%	?	?
O=C(c1ccc(NC(=S)NCc2ccc(Cl)cc2)cc1)N1CCCCC1	6.8%	nt	0.4%	nt	?
CCOC(=O)c1[nH]c2c(c1C)C(=O)CC(c1ccc(F)cc1)C2 (stereo not given)	11.9%[38.3 µM]	?	1.1%	-4.2%	7.3%
CCOC(=O)c1cnc2ccc(OCC)cc2c1N1CCN(C)CC1	nt	-6.2%	nt	nt	?
O=C(COc1ccc(Cl)cc1Br)N1CCN(c2ccccc2)CC1	10.5%[38.3 µM]	?	12.8%	-9.0%	1.3%
C[C@H](NC(=O)N1CCc2nc(COc3ccccc3)c3c(c2C1)CO[C@@H](C)C3)c1ccccc1	7.4%	?	-2.0%[7.66 µM]	-11.4%	-9.5%[13.5 µM]
CCOC(=O)c1cccc(NC(=O)CCS(=O)(=O)c2cccc3nsnc23)c1	36.0%[38.3 µM]	-6.8%	0.5%	?	22.4µM*
CNS(=O)(=O)c1cccc(C(=O)OCC(=O)Nc2sc3c(c2C#N)CCCCC3)c1	nt	-14.6%	nt	nt	25.1µM*
CS(=O)(=O)N(CC(=O)Nc1ccccc1C(=O)N1CCCC1)c1cccc([N+](=O)[O-])c1	-0.1%	-13.8%[46 µM]	-0.5%	nt	15.8µM*
CCn1cc(C(=O)NCCc2ccccc2)c(=O)c2cc(S(=O)(=O)N3CCCC3)ccc21	12.2%	nt	-1.4%	nt	31.6µM*
O=C(OC1CCOC1=O)c1ccc(Cl)c(S(=O)(=O)N2CCCCC2)c1 (stereo not given)	4.2%	11.6%[46 µM]	3.1%	nt	-2.9%
Cc1cccc(NC(=O)Cn2c(O)c(N=NC(=O)c3ccccc3O)c3ccccc32)c1	11.3%	5.6%	-6.7%	-6.7%	12.6µM*
CC12C=C(/C=C/CCc3ccco3)C(C)(C1)C(CCc1ccco1)CC2=O (stereo not given)	nt	nt	nt	nt	3.98µM*
SMILES	IMPase Li cell	Lamin A splicing	Luc counter	HPGD inh	ALDH1A1 inh
CC(=O)OC[C@@H]1O[C@@H](O/N=C2/C[C@@H](O)[C@@H](O)[C@@H]3[C@@H]4C(=O)N(C(C)(C)C)C(=O)[C@H]4CC[C@@H]23)[C@H](OC(C)=O)[C@H](OC(C)=O)[C@@H]1OC(C)=O	nt	nt	nt	nt	4.0%[13.5 µM]
Cc1ccc(SCCNC(=O)c2ccccc2)cc1	-12.5%[38.3 µM]	18.2%	-4.5%	15.8µM*	?
Cc1onc(-c2ccccc2Cl)c1C(N)=O	1.2%[38.3 µM]	8.1%	0.4%	-1.1%	4.1%
Nc1ccccc1Nc1cc(-c2ccccc2)nn1-c1cccc(Cl)c1	5.8%	?	-0.6%	-7.8%	6.1%
Cc1occc1C(=O)NCCCCc1ccccc1	46.5%[38.3 µM]	11.0%	8.3%	20µM*	17.8µM*
O=C1Nc2ccccc2/C1=C/C(=O)c1cccs1	47.0%[38.3 µM]	-2.4%	12.7%	?	?
CC1(C)O[C@H]2O[C@@H]([C@H](O)CON3C(=O)c4ccccc4C3=O)[C@H](O)[C@H]2O1	nt	nt	nt	nt	23.6%[13.5 µM]
N/C(=N\OC(=O)c1ccc2c(c1)OCO2)c1cccc(Br)c1	6.6%	nt	12.6µM*	nt	8.5%
CC(C)NC(=O)c1ccc(COCC(F)(F)C(F)F)cc1	19.8%[38.3 µM]	8.7%	-1.9%	-19.8%	2.6%
CC(C)CN1C(=O)NC(NS(=O)(=O)c2ccc(N)cc2)(C(F)(F)F)C1=O (stereo not given)	9.4%	2.6%	-2.2%	3.5%	11.6%
COc1ccc(/C=C/C(=O)Nc2ccccc2C(=O)O)cc1OC	-9.0%	?	-0.7%	14.1µM*!	-3.0%
Nc1c(C(=O)N2CCCC2)sc2nc3c(cc12)CCCCCC3	-15.2%	nt	0.5%	nt	?
CC(C)CCNC(=S)Nc1ccc2nc3n(c(=O)c2c1)CCCCC3	7.0%	?	-1.3%	4.47µM*	?
O=C(/C=C/c1ccco1)OCc1nnc(-c2ccc(Cl)cc2)o1	11.5%	?	0.5%	nt	25.1µM*
COc1cc(CNc2ccc(N3CCN(C(C)=O)CC3)cc2)ccc1OCc1ccccc1	23.2%	14.8%[46 µM]	-2.4%	nt	17.8µM*
CCCn1nc(C(=O)Nc2cccc(C(=O)OC)c2)c2ccccc2c1=O	12.4%[38.3 µM]	?	-2.1%	-11.7%	4.47µM*
O=C(NCC(O)COc1ccc([N+](=O)[O-])cc1)Nc1ccccc1 (stereo not given)	nt	nt	nt	nt	20µM*
N#CC1=C(N)C2=CCCC[C@H]2[C@H](c2ccc(Br)cc2)C1(C#N)C#N	14.3%	?	1.2%	-25.3%	12.6µM*
CCN(CC#CCC1(O)c2ccccc2-c2ccccc21)CCO	8.1%[38.3 µM]	1.1%	-5.2%	-10.8%	-4.6%
O=C1C(Cl)=C(NCCCO)C(=O)c2ccccc21	42.8%[38.3 µM]	?	-6.7%	-13.1%	-3.3%
Cc1nc(NS(=O)(=O)c2ccccc2)sc1NC(=O)OCCN(C)C	28.3%[38.3 µM]	0.5%	-1.4%	-3.7%	14.1µM*
O=C(NC1CC1)c1cc2c(F)cccc2s1	3.9%	nt	-2.6%	nt	-2.7%
O=C(NCc1ccc(Cl)cc1)C(=O)NCC(c1cccnc1)N1CCN(c2ccc(F)cc2)CC1 (stereo not given)	2.1%	6.6%[9.22 µM]	1.4%	nt	1.2%
Cc1ccc(NC(=O)Cn2cnc3c(oc4nc5c(cc43)COC(C)(C)C5)c2=O)cc1	-3.9%	-4.8%	-2.2%	-4.1%	-4.4%
Cc1ccccc1NC(=O)c1cccc(NC(=O)CCC(=O)O)c1	0.3%	-5.6%[46 µM]	-4.2%	nt	5.7%
O=C(CO/N=C/c1ccccc1OC(F)F)NC1CCCCC1	-3.5%	-12.4%	-1.0%	25.1µM*	-1.8%
C=CCNC(=S)NCCCCC1NC(=S)N(CC=C)C1=O (stereo not given)	2.8%	-7.7%	1.3%	-2.4%	-17.1%
Cc1ccc(-n2cccc2/C=C2/C(=N)N3C(=NC2=O)SN=C3S(C)(=O)=O)cc1	-5.9%	?	-1.6%	nt	?

Screening data (PubChem)
